Experimental findings from PubChem BioAssay are described below.

A short description of experiment [1]: parental HEK293 membrane potential modulation, confirmation, counter-screen for TRPC6 modulator project, cell-based (AID 488924;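 active = membrane potential signal moves up or down beyond 5 SD from buffer-only wells, on both duplicate plates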). The note with it: parental HEK293, membrane potential dye fluorescence; at 10 µM. For orientation: The purpose of a counterscreen is to sort out artefacts and off-target activity.
Experiment [2] can be described thus: modulation of acetylcholine-evoked membrane potential, parental HEK293, confirmation, counter-screen for TRPC6 modulator project, cell-based, second counter-screen, membrane potential dye (AID 488926;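 active = membrane potential signal drops by more than 5 SD from the mean control signal, in both duplicate plates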;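 for inhibition: plate controls were acetylcholine ECmax control wells for no effect and buffer only wells for full effect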). The conditions noted are these: parental HEK293, membrane potential dye fluorescence, at 10 µM, after compound, maximal acetylcholine stimulation; hits give high values.

Experiment [3] concerns Transient receptor potential cation channel subfamily C member 4 (mouse). The experiment can be described thus: TRPC4 modulation by TRPC6 hit compounds, confirmation, selectivity assay for TRPC6 modulator project, cell-based, HEK293 TRPC4/mu-opioid, membrane potential dye, mouse (AID 488927).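 For percent change from control (negative = decrease, positive = increase): plate controls were assay buffer wells for no effect and DAMGO maximal-effect wells for full effect.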 The note with it: membrane potential fluorescence, at 10 µM.
Experiment [4] has as its system TRPC4 (transient receptor potential cation channel C4), mouse. The experiment can be described thus: TRPC4 inhibition by TRPC6 hit compounds, confirmation, selectivity assay for TRPC6 modulator project, cell-based, second screen, HEK293 TRPC4/mu-opioid, membrane potential dye (AID 488928;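 active = drop in membrane potential signal beyond 5 SD of the control wells in both duplicate plates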;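 note: TRPC4 counter screen for TRPC6 hits run under conditions tuned for TRPC6 not TRPC4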). The note with it: membrane potential dye fluorescence, at 10 µM, stimulated with maximal-effect DAMGO; hits give high values.

Experiment [5] addresses Short transient receptor potential channel 6 (Mus musculus) (UniProt Q61143). Briefly: mouse TRPC6 channel inhibitors, confirmation, HEK293 cells, membrane potential dye, duplicate (AID 488960;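 active = fluorescence ratio falls more than 5 SD below the full-stimulation control mean, in both duplicate runs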;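 for inhibition: integrated fluorescence ratio of peak minus minimum over baseline after agonist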). The conditions noted are these: ACh-evoked depolarization, at 10 µM; hits give high values.
Experiment [6] shares this target. Briefly: mouse TRPC6 channel activators, confirmation, HEK293 cells, membrane potential dye, duplicate (AID 488961;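 active = ratio signal rise beyond 5 SD above unstimulated control wells' mean, seen in both duplicate runs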;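 for activation: plate controls were buffer EC0 wells for no effect and acetylcholine ECmax response for full effect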). The conditions noted are these: HEK293-TRPC6 membrane potential dye fluorescence, FDSS, at 10 µM; hits give high values.
Experiment [7] can be described thus: thallium flux activation in parental CHO cells, counter-screen for KCNQ1 potentiator project (AID 493006;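 active = duplicate-averaged activation above buffer control mean plus 5 SD of those controls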). The conditions noted are these: parental CHO-K1 cells, FluxOR thallium flux, at 10 µM; hits give high values.
The target in experiment [8] is Potassium voltage-gated channel subfamily KQT member 1 (Homo sapiens) (UniProt P51787). The experiment can be described thus: KCNQ1 potassium channel potentiators, confirmation, FluxOR thallium flux, CHO cells, duplicates (AID 493007;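 active = potentiation averaged over duplicate wells exceeding buffer-only control mean by more than 3 SD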;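 note: cells depolarized by a potassium plus thallium sulfate stimulus after compound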). The note with it: KCNQ1 cell line, FluxOR thallium flux fluorescence, at 10 µM; hits give high values, % of reference activator effect, buffer zero.

For experiment [9], the target named is Potassium voltage-gated channel subfamily KQT member 2 (Rattus norvegicus) (UniProt O88943). The experiment can be described thus: rat KCNQ2 channel potentiation, selectivity assay for KCNQ1 potentiator project, KCNQ2-CHO-K1 cells (AID 493009;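 active = mean duplicate potentiation above the buffer control mean plus 5 SD of buffer wells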;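 note: assay conditions were tuned for KCNQ1 rather than KCNQ2 modulators; signal is max minus min fluorescence divided by baseline after thallium stimulus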). The conditions noted are these: FluxOR thallium flux fluorescence, at 10 µM; hits give high values, scaled: buffer 0, activator control 100.

Experiment [10] concerns the target Potassium voltage-gated channel subfamily KQT member 1 (Homo sapiens) (UniProt P51787). The experiment can be described thus: KCNQ1 channel current potentiators, confirmation, orthogonal assay for KCNQ1 potentiator project, IonWorks patch clamp, KCNQ1-CHO cells (AID 493184;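 active = current rise at least 3 SD above the untreated control mean in each of two repeat wells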). The note with it: automated patch clamp current, at 10 µM; hits give high values. For orientation: In patch-clamp work, channel activity is measured electrically.

A number with no mark means an inactive call. This is one part of the list. The source made the active and inactive calls.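 Rule for the calls, unless noted: active = membrane potential signal moved up or down beyond 5 SD of buffer control wells, in both duplicate plates, actives on both sides; inactive = the rest.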

For orientation: inhibition means the drop in the measured response relative to a control, in per cent.

Chain of Short transient receptor potential channel 6 (Mus musculus) (Q61143 whole entry, looked up): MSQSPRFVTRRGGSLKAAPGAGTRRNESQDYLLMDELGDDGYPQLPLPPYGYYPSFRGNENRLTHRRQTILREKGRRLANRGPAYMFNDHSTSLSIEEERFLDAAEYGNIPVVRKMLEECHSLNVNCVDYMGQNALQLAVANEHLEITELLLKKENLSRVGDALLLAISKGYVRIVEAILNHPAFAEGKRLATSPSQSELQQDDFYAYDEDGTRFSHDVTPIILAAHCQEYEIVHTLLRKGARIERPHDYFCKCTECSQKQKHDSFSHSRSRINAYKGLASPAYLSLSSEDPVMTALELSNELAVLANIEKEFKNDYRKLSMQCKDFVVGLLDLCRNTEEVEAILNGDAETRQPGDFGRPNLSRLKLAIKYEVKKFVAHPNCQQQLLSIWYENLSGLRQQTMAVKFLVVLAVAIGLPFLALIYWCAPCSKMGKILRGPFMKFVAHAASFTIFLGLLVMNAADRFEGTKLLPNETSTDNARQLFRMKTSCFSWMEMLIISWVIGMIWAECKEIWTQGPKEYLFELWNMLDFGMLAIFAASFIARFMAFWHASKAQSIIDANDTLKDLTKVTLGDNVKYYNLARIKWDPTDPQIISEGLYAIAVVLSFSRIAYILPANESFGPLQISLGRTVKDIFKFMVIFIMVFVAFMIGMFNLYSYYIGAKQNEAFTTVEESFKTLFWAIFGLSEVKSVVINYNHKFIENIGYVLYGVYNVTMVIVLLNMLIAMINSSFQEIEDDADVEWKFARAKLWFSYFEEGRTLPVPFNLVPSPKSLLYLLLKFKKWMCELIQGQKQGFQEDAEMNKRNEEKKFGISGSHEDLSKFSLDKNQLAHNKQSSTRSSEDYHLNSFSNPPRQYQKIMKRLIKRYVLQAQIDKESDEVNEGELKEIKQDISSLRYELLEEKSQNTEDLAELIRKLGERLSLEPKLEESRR
Chain of Potassium voltage-gated channel subfamily KQT member 1 (Homo sapiens) (P51787 whole entry, looked up): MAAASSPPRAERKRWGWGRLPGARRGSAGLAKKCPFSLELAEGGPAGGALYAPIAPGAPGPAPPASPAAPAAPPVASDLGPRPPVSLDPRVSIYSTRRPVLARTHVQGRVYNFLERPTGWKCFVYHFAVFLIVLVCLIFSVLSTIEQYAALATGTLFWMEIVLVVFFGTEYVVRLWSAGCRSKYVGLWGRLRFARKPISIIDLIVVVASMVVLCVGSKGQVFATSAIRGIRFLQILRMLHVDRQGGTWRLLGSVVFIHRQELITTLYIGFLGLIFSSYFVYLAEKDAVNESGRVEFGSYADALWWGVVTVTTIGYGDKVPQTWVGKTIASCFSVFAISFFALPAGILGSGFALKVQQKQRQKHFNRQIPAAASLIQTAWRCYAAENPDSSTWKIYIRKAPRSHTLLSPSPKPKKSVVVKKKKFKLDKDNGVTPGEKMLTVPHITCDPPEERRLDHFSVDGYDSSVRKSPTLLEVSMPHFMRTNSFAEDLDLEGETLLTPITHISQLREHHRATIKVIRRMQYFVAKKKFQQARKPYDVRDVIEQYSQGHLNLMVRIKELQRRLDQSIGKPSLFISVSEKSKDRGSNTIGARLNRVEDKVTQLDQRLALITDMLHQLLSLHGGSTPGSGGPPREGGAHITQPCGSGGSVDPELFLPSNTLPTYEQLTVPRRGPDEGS
Chain of Potassium voltage-gated channel subfamily KQT member 2 (Rattus norvegicus) (O88943 whole entry, looked up): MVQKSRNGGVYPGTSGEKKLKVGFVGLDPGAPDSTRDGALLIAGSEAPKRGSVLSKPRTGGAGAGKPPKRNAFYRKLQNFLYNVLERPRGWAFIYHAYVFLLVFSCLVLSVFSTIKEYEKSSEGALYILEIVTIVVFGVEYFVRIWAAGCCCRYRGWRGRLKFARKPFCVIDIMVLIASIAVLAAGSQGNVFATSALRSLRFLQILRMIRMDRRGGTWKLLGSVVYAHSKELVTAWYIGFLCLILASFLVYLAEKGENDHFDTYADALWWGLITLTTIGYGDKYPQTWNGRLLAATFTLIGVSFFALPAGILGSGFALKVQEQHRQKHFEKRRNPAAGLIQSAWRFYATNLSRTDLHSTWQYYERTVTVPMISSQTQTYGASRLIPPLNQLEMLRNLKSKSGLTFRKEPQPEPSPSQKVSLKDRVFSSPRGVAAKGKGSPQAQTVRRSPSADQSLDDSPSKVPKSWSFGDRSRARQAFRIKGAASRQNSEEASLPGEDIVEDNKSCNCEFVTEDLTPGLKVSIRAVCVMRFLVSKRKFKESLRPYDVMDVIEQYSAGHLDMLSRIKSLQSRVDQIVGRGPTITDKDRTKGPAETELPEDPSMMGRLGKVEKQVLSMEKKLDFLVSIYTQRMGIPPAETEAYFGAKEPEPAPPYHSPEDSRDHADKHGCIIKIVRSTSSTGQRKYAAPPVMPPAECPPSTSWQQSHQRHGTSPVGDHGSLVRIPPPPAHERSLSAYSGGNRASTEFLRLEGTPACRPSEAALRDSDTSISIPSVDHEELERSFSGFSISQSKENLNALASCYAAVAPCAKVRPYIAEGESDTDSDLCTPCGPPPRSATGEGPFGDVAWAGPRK

On to `CCN1CCN(c2nc(Nc3cc(OC)ccc3OC)nc(Nc3cc(OC)ccc3OC)n2)CC1`, for which the outcome in [1], in experiment [2], in experiment [3], in [5] and in experiment [6] was inactive. The inhibition in [4] is 55.5% (active).

Consider `CCOc1nc(NCCN2CCOCC2)nc(Nc2ccc(C)cc2)n1`, for which, in experiment [1], the membrane potential signal change is 98% (active). Also, the outcome in experiment [2], in [4] and in [5] was inactive. Further, in [3], the percent change from control (negative = decrease, positive = increase) was 15% (active).

In the case of `COc1ccc(Cn2c(-c3ccc(Cl)cc3)c[n+]3ccccc23)cc1`, the membrane potential signal change in experiment [1] was -296% (active). The result in experiment [2] and in experiment [6] was inactive. Besides, the percent change from control (negative = decrease, positive = increase) in experiment [3] was -51.5% (active). Further, the values for the inhibition in experiment [4] and in experiment [5] were 48% (active) and 50.5% (active), respectively.

Take `O=C(C[n+]1ccc2c(c1)nnn2-c1ccccc1)c1ccc(Cl)cc1`: the membrane potential signal change in experiment [1] was -110% (active). Besides, the result in experiment [2] and in experiment [6] was inactive. Further, the percent change from control (negative = decrease, positive = increase) in experiment [3] was -37.5% (active). Moreover, the inhibition is 62% (active) in [4] and 56% (active) in [5].

`CN(C)c1ccc(/C=C2\NC(=S)N(Cc3ccccc3)C2=O)cc1`: in [1], the membrane potential signal change is 267% (active). The outcome in experiment [2], in experiment [4], in experiment [5] and in [6] was inactive. Further, the percent change from control (negative = decrease, positive = increase) in experiment [3] is 126% (active).

Take `COc1ccc(Br)cc1/C=N/n1c(C)nnc1C`: the result in experiment [1], in [2], in [4] and in [5] was inactive. Moreover, the percent change from control (negative = decrease, positive = increase) in experiment [3] was 10% (active).

Turning to `N=c1n(CCc2ccccc2)c2ccccc2n1Cc1ccccc1F`, the membrane potential signal change in experiment [1] is 129% (active). In [2], the result was inactive. For the same molecule, the percent change from control (negative = decrease, positive = increase) in [3] was 20.5% (active). Besides, the inhibition in [4] was 90.5% (active); in experiment [5], 66.5% (active).

Consider `CN1CCN(C(=O)N2c3ccccc3CCc3ccccc32)CC1`, for which the result in experiment [1], in experiment [2], in experiment [4] and in experiment [5] was inactive. Also, the percent change from control (negative = decrease, positive = increase) in experiment [3] was 14.5% (active).

With `CCN(CC)S(=O)(=O)c1ccc(N2CC(C(=O)NCc3cccnc3)CC2=O)cc1` (centres undefined), the outcome in experiment [1], in [2], in experiment [3], in experiment [4], in experiment [5] and in experiment [6] was inactive.

For `CCOc1ccc(/C(O)=C2/C(=O)C(=O)N(Cc3cccnc3)C2c2ccc(N(C)C)cc2)c(C)c1` (centres undefined), the outcome in [1], in experiment [2], in experiment [3], in experiment [4], in [5] and in [6] was inactive.

In the case of `CCN1CCN(c2ccc([N+](=O)[O-])cc2C(=O)c2ccc(Cl)cc2)CC1`, the membrane potential signal change in experiment [1] is 150% (active). In addition, the result in experiment [2], in [5] and in [6] was inactive. In addition, the percent change from control (negative = decrease, positive = increase) in experiment [3] was 20.5% (active). In addition, the inhibition in experiment [4] was 63.5% (active).

In the case of `CCCN(CCc1ccccc1)C1CCc2c(O)cccc2C1` (centres undefined), in [1], the membrane potential signal change was 202% (active). The result in experiment [2] and in experiment [5] was inactive. Further, the percent change from control (negative = decrease, positive = increase) in [3] is 45.5% (active). Further, the inhibition in experiment [4] was 68.5% (active). For the same molecule, in [6], the activation was 88.5% (active).

As to `CCCC(=O)Nc1ccc(C(=O)NCCCn2ccnc2)cc1`, the outcome in experiment [1], in experiment [2], in experiment [3], in [4], in [5] and in experiment [6] was inactive.

For `Cc1cccc(NC(=O)CSc2ccc3nnc(-c4cccnc4)n3n2)c1`, the outcome in experiment [7], in experiment [8], in [9] and in experiment [10] was inactive.

Consider `CN1CCN(/N=C/c2ccc(-c3ccc([N+](=O)[O-])cc3)o2)CC1`, for which, in experiment [1], the membrane potential signal change is 407% (active). Besides, the result in experiment [2] was inactive. The percent change from control (negative = decrease, positive = increase) in [3] is 65.5% (active). In addition, in experiment [4], the inhibition is 43.5% (active). The activation in experiment [6] is 158% (active).

In the case of `Cc1c(CCOC(=O)CC23CC4CC(CC(C)(C4)C2)C3)sc[n+]1Cc1ccc([N+](=O)[O-])cc1`, in experiment [1], the membrane potential signal change was -103% (active). The result in [2], in experiment [4], in experiment [5] and in [6] was inactive. The percent change from control (negative = decrease, positive = increase) in experiment [3] is -29.5% (active).

Consider `COC(=O)c1c(NC(=O)c2ccc(S(=O)(=O)N3CCOCC3)cc2)sc2c1CCN(C(C)C)C2`, for which, in [1], the membrane potential signal change is -96% (active). For the same molecule, the result in [2], in experiment [5] and in experiment [6] was inactive. Further, the percent change from control (negative = decrease, positive = increase) in experiment [3] is -33% (active). In addition, in experiment [4], the inhibition is 37.5% (active).

For `CC(C)c1ccc(NC(=O)Cn2ncc3ccccc32)cc1`, the outcome in experiment [1], in [2], in experiment [3], in [4], in [5] and in experiment [6] was inactive.

Turning to `CCOC(=O)c1sc2nc(CSCC(=O)OCc3ccc(C(=O)OC)o3)[nH]c(=O)c2c1C`, in experiment [1], the membrane potential signal change was 148% (active). Also, the result in experiment [2], in [3] and in experiment [4] was inactive. In addition, the inhibition in experiment [5] is 90% (active). Besides, the activation in [6] is 134% (active).

Consider `CCCCc1nc(NCCN)c(C#N)c2c1CSC(C)(C)C2`, for which the outcome in [1], in experiment [2], in [3], in experiment [5] and in experiment [6] was inactive. The inhibition in [4] is 56.5% (active).

For the molecule `N=c1c2c3c(sc2ncn1CCCN1CCOCC1)CCCCC3`, the result in [1], in experiment [2], in experiment [3], in experiment [5] and in [6] was inactive. For the same molecule, the inhibition in [4] is 52.5% (active).

Turning to `CC(C)(C)Nc1nc(-c2ccccn2)nc2ccccc12`, the membrane potential signal change in experiment [1] is -424% (active). In addition, the values for the inhibition in experiment [2], in experiment [4] and in experiment [5] were 77% (active), 74% (active) and 56.5% (active), respectively. The percent change from control (negative = decrease, positive = increase) in experiment [3] is -58% (active). The molecule was called inactive in [6].

In the case of `Cc1ccccc1NC(=O)CNc1ccccc1N1CCCCC1`, the outcome in experiment [1], in experiment [2], in experiment [3], in experiment [5] and in experiment [6] was inactive. Moreover, in experiment [4], the inhibition was 52.5% (active).

For `COc1ccc(Cl)cc1NC(=O)CCS(=O)(=O)c1cc2c(cc1C)NC(=O)CO2`, the result in [1], in experiment [2], in experiment [4], in experiment [5] and in experiment [6] was inactive. Moreover, the percent change from control (negative = decrease, positive = increase) in [3] was -9.5% (active).

Consider `CCc1ccc(-c2cc(C(=O)NN3CCN(C)CC3)c3ccccc3n2)cc1`, for which the outcome in experiment [1], in experiment [2], in [3], in experiment [5] and in experiment [6] was inactive. In addition, the inhibition in experiment [4] was 41% (active).

In the case of `COC(=O)c1ccc(NC(=O)CSc2nnc(-c3ccncc3)n2C)cc1`, the membrane potential signal change in experiment [1] is 292% (active). Also, the result in [2], in [4] and in experiment [5] was inactive. Further, in experiment [3], the percent change from control (negative = decrease, positive = increase) is 35.5% (active). Moreover, the activation in [6] is 116% (active).
